Source: PubChem
Pf growth 48h: inhibits P. falciparum growth in the first generation, 48 h; P. falciparum luciferase growth in erythrocytes, 48 h; Potency, µM (titrated, usually from 28.7 µM), without a hit: at the top dose activity change, negative = inhibition, usual class: inhibitors; 5.9% of 310,000 active; further: potency means the concentration at half of the fitted maximal effect
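Parasite viability was followed by luminescence of a genomically integrated firefly luciferase. Cultures held 0.1% parasitemia at 2% hematocrit (final), incubated under 5% CO2 at 37 C.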
HCV inh: blocks hepatitis C virus. Huh7.5.1 HCVcc-Cre infection, luciferase reporter, 44 h. Potency, µM (titrated, usually from 41.8 µM), without a hit: top-dose activity change, negative = inhibition, actives largely listed as inhibitors. 3.4% of 340,000 active. AID 651820; further: potency means the concentration at half of the fitted maximal effect
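After 44 h co-culture of compound, cells and HCVcc-Cre (~0.5 moi), substrate is added for 15 min at room temperature and luciferase measured over 15 sec. Cells were seeded at 1,000/well and pre-cultured 4 h.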
Pf growth 96h: inhibits malaria parasite growth, 96 h | P. falciparum luciferase reporter growth, 96 h | Potency, µM (series often up to 28.7 µM), for inactives: top-dose activity change, negative = inhibition, hits mostly inhibitors | 6.9% of 320,000 active; further: potency means the concentration at half of the fitted maximal effect
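Erythrocytes infected with luciferase-expressing P. falciparum were dispensed at 2% hematocrit and 0.05% parasitemia (final), then incubated with compounds 96 hours at 37 C in 5% CO2. Luminescence after detection reagent addition reported growth.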
HCMV inh: inhibitors of human cytomegalovirus. AID 1259415. 4.5% of 410,000 active. activity change, negative = inhibition, % at 57.5 µM. HFF cells, HCMV-luciferase reporter, 72 h; active compounds read low; in the data active means activity change below about -60%; inconclusive means no clear call, values can overlap the other calls; inactive means above about -39%
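After 16 h attachment at 37C, HFF cells received test compound and HCMV-luciferase (1 PFU/cell); reporter luminescence read 72 h later, data normalized against buffer-only and known inhibitor Salinomycin.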
* hit, by the source's call; ? = inconclusive; · = not tested or not shown; [ ] = another dose, or the depositor's remark. A selection: hits, their analogues and other compounds. The true share with any hit is near 13%. Unless noted, the call rests on the fitted dose curve; in most records, active means well fitted inhibition curve with a large enough effect; inconclusive means small, poorly fitted or top-dose-only effect, or another doubt; inactive means no such curve, though single readings can be large or run the other way. On the % scale 0 is the no-effect control and ±100 the full control effect.

SMILES | Pf growth 48h | HCV inh | Pf growth 96h | HCMV inh
NNC(=O)c1[nH]c2ccc([N+](=O)[O-])cc2c1-c1ccccc1 | -21% | ? | ? | -89*
COc1cc(CN(C2CCCCC2)S(=O)(=O)c2ccc(S(=O)(=O)N(C)C3CCCCC3)cc2)cc(OC)c1OC | ? | 10% | 8.3µM* | -38
O=C(NCc1ccccc1Cl)c1ccc2c(O)c(S(=O)(=O)c3ccccc3)c(=O)[nH]c2c1 | · | · | · | 6
COc1ccc(NC(=O)C2Cc3c(-c4cccc(F)c4)ccnc3O2)cn1 (configuration not stated) | · | · | · | -14
CCOc1ccc(S(=O)(=O)NCC(c2ccc(N(C)C)cc2)N2CCCC2)cc1 (configuration not stated) | · | · | · | -20
Cc1ccc(Nc2nc3ccc(Cl)cc3n3cnnc23)cc1F | 10µM* | ? | ? | -21
N#C/C(=C(/O)c1ccco1)c1nc2ccccc2s1 | 74% | 7% | 70% | 48
COc1cccc2sc(N(CCCN(C)C)C(=O)c3ccc(S(=O)(=O)N4CCCc5ccccc54)cc3)nc12 | 10µM* | 14µM* | ? | -71*
COC(=O)C1=CN(c2ccc(OC)cc2)C=C(C(=O)OC)C1c1ccc(C)c([N+](=O)[O-])c1 | 13µM* | ? | 20% | -78*
Cc1ccc(S(=O)(=O)N2CCOCC2)cc1NC(=O)CSc1nnc2cc(C)c3ccccc3n12 | 5.9µM* | ? | 13µM* | -63*
CC(C)c1ccc(NC(=O)[C@H]2O[C@@H]3OC(C)(C)O[C@@H]3[C@H]3OC(C)(C)O[C@H]32)cc1 | · | · | · | 48
COc1ccc2c(CC(=O)NCCN3C(=O)S/C(=C\c4cccnc4)C3=O)coc2c1 | ? | -9% | ? | 17
Cc1cc(C)c(C(=O)OCc2csc(CC(=O)Nc3ccccc3C)n2)c(C)c1 | ? | ? | ? | 93
COc1cccc(NC(=O)Cn2c(=O)n(-c3ccccc3)c(=O)c3c2c2cc(OC)ccc2n3C)c1 | · | · | · | 7
COc1cc2c(cc1OC)C1C(=O)c3ccc4c(c3OC1CO2)CC(C(C)C)O4 (configuration not stated) | · | ? | · | -96*
Oc1ccc(N=Nc2ccc3c(c2)OCCO3)c(O)c1 | 130% | 8% | 152% | -13
CCc1ccc(N2C(=O)CS(=O)(=O)C23C(=O)N(Cc2ccccc2F)c2ccccc23)cc1 (configuration not stated) | · | · | · | -7
O=C(CSc1nc2ccccc2nc1N1CCCCC1)N1CCN(c2ccccc2)CC1 | ? | -18% | 44% | ?
CSc1nnc(C(C)(C)C)c(=O)n1/N=C/c1ccc(Cl)cc1 | ? | 3% | ? | 4
CN(C)CCCNC(=O)C[C@H]1C[C@H](C(=O)N2CCOCC2)[C@@]2(CCC3CCCC3)c3[nH]c4cc(-c5ccco5)ccc4c3CCN2C1=O | · | 7.9µM* | · | ?
COc1ccc(CN2CCN(C(=O)c3ccco3)CC2)cc1OCc1ccccc1 | ? | ? | 0.093µM* | -12
O=C1C(Cc2ccccc2)SC(=Nc2ccccc2)N1c1ccccc1 (configuration not stated) | 13µM* | 18% | 4% | -6
COc1cc(/C=N/Nc2cc(C)nc(NS(=O)(=O)c3ccc(C)cc3)n2)ccc1O | 17% | 21% | 1% | 12
Cc1ccc(CNC(=O)c2ccc(N3CCC4(CC3)CC(c3cccc(Br)c3)=NO4)c(NC(=O)c3ccco3)c2)cc1 | 1.7µM* | -14% | 3.7µM* | ?
CC(=O)n1cc(N(C(=O)CCl)c2ccc(Cl)cc2)c2ccccc21 | 2.3µM* | 3.5µM* | ? | ·
SMILES | Pf growth 48h | HCV inh | Pf growth 96h | HCMV inh
Cc1cccc(-c2cccc(NC(=O)C3CCCN(C(=O)c4cccnc4)C3)c2)c1 (configuration not stated) | 1% | ? | ? | ?
COc1ccc(-c2nnc3ccc(SC)nn23)cc1 | 71% | · | 4.7µM* | 10
COCCNC(=O)C1(C)CCN(C(=O)c2sccc2C)C1 (configuration not stated) | · | · | · | -17
Cc1cc(C)c(S(=O)(=O)N2CCN(C(=O)c3ccc(-n4nc(C)c(Cl)c4C)cc3)CC2)c(C)c1 | · | ? | · | -26
Cc1ccc(-c2nc3c(C)cccn3c2Nc2ccccc2C)s1 | · | · | · | -65*
O=C(NCC(=O)N1CCN(Cc2ccccc2)CC1)c1cc(Cl)cc([N+](=O)[O-])c1 | · | ? | · | -86*
CC(=O)c1c(C)[nH]c(C(=O)OCC(=O)Nc2ccc(Cl)c(S(=O)(=O)N(C)C)c2)c1C | 1.2µM* | 4µM* | 6.6µM* | 0
Cc1cccc(-n2ccnc2SCC(=O)c2c(N)n(C3CC3)c(=O)[nH]c2=O)c1C | -26% | -2% | ? | -11
COc1ccccc1CNS(=O)(=O)c1ccc2c(c1)CC(C)N2C(=O)C1CCC1 (configuration not stated) | ? | ? | -21% | -61*
COc1ccccc1NS(=O)(=O)c1cccc(C(=O)N2CCN(C/C=C/c3ccccc3)CC2)c1 | 5.9µM* | ? | 8.3µM* | 1
CC(C)c1ccc(NC(=O)c2cc(S(=O)(=O)N3CCCCC3)cn2C)cc1 | · | · | · | 20
Cn1c2ccc(F)cc2c2nc3ccccc3nc21 | 4% | ? | ? | 155
CCS(=O)(=O)c1ccccc1C(=O)N(Cc1cccnc1)c1nc2cc(C)c(C)cc2s1 | · | · | · | 88
CC(C)c1ccc(/C=C/C(=O)Nc2ccc(CN3CCOCC3)cc2)cc1 | ? | 2.2µM* | ? | ?
Cc1oc2ncnc(N3CCOCC3)c2c1C(=O)N1CCN(c2cccc(C(F)(F)F)c2)CC1 | · | · | · | 9
COc1ccc(Br)cc1CN(C)C(=O)c1ccc2c(c1)NC(=O)C(C)S2 (configuration not stated) | ? | 14% | ? | 34
Cc1ccc(/C=C/C(=O)OC(C)C(=O)Nc2ncc(Cl)cc2Cl)o1 (configuration not stated) | 14% | -4% | 24% | -98*
Cc1ccc(C(=O)c2oc3ccccc3c2NC(=O)COc2ccccc2C)cc1 | · | · | · | 11
O=C(Nc1c(C(=O)N2CCN(c3ccccc3)CC2)oc2ccccc12)c1ccc(Br)o1 | · | · | · | -28
Cc1ccc(NC(=O)NC(=O)CN2CCN(c3ccc(O)cc3)CC2)c(C)c1 | 3% | ? | -2% | -81*
Cc1cc2oc(C(=O)Nc3sc4c(c3C(=O)NCC3CCCO3)CCCC4)cc(=O)c2cc1C (configuration not stated) | · | · | · | -4
O=C(COc1ccccc1-c1ccccc1)N/N=C/c1ccc2ccccc2c1 | -2% | ? | 2.3µM* | -100*
